{"source": "the supplement of paper PMC7858590", "note": "Where “and” joins values, the source holds several entries; their conditions need not be identical. Identical values can stand only once. ± gives the standard deviation of the averaged measurements. Whole data set: some 3,800 compounds, median “cell shape (eccentricity) Z-score vs DMSO control” near 1.1, cut for the lowest 2% near -4.7. Only a selection was taken, and the lowest values are over-represented in it overall.", "data": [{"tested_on": "human monocyte-derived macrophages (M0)", "experiment": "cell shape (eccentricity) Z-score vs DMSO control; higher = more elongated, M2-like morphology", "conditions": "20 µM; 24 h; macrophage state: M0 (M-CSF)", "protocol": "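Primary human monocyte-derived macrophages (M-CSF differentiated, pooled from 4 donors, 5000 cells/well in 384-well plates) were treated with each compound at 20 uM for 24 h, then fixed and stained with phalloidin/DAPI and imaged on an Opera Phenix (6 fields, about 1000 cells/well). Cell eccentricity was measured with CellProfiler, and a Z-score (t-test) was computed against 4 DMSO control wells in the same row. Negative values mean round (M1-like) cells and positive values mean elongated (M2-like) cells; the paper's hit cutoffs are Z <= -4 (M1) and Z >= 6 (M2). Scale: negative = round, M1-like.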", "values": [{"smiles": "CCCCCCCCc1ccc(CCC(N)(CO)CO)cc1", "cell shape (Z-score)": "-5.98 ± 2.9"}, {"smiles": "CCOc1cc(/C=C(/C#N)C(N)=O)cc(CSc2ccccc2)c1O", "cell shape (Z-score)": 2.62}, {"smiles": "Cc1cc2nc3c(=O)[nH]c(=O)nc-3n(C[C@@H](O)[C@@H](O)[C@@H](O)CO)c2cc1C", "cell shape (Z-score)": 0.422}, {"smiles": "C=C1CCC2(C(=O)OC3OC(CO)C(O)C(O)C3O)CCC3(C)C(=CCC4C5(C)CC(O)C(OC6OCC(O)C(O)C6OC6OC(CO)C(O)C(O)C6O)C(C)(CO)C5CCC43C)C2C1", "note": "(configuration not stated)", "cell shape (Z-score)": 0.275}, {"smiles": "CO[C@@]12[C@H](COC(N)=O)C3=C(C(=O)C(C)=C(N)C3=O)N1C[C@@H]1N[C@@H]12", "cell shape (Z-score)": "-1.43 ± 4"}, {"smiles": "CC1(C)CC[C@]2(C(=O)O[C@@H]3O[C@H](CO)[C@@H](O)[C@H](O)[C@H]3O)CC[C@]3(C)C(=CCC4[C@@]5(C)C[C@H](O)[C@H](O[C@@H]6O[C@H](C(=O)O)[C@@H](O)[C@H](O)[C@H]6O)[C@@](C)(CO)C5CC[C@]43C)C2C1", "note": "(some centres not stated)", "cell shape (Z-score)": 0.273}, {"smiles": "CN[C@H]1CC[C@@H](c2ccc(Cl)c(Cl)c2)c2ccccc21", "cell shape (Z-score)": -5.32}, {"smiles": "O=C(O)c1cccnc1Nc1cccc(C(F)(F)F)c1", "cell shape (Z-score)": 2.97}, {"smiles": "O=C(c1ccc(Nc2nccc(-c3cc4ccccc4s3)n2)cc1)N1CCC(N2CCCC2)CC1", "cell shape (Z-score)": -4.98}, {"smiles": "COC(=O)C1=CO[C@@H](O[C@@H]2O[C@H](CO)[C@@H](O)[C@H](O)[C@H]2O)[C@H]2[C@@H]1C=CC21C=C([C@H](C)O)C(=O)O1", "note": "(some centres not stated)", "cell shape (Z-score)": 2.96}, {"smiles": "CCC(=O)OCC1=CCCC2C1(C)CCC(C)C2(C)CCC(C)CC(=O)O", "note": "(configuration not stated)", "cell shape (Z-score)": 0.255}, {"smiles": "c1ccc(COCCCc2cnc[nH]2)cc1", "cell shape (Z-score)": 2.2}, {"smiles": "C/C(=C\\Cc1c(O[C@@H]2O[C@H](CO)[C@@H](O)[C@H](O)[C@H]2O)ccc2ccc(=O)oc12)CO", "cell shape (Z-score)": "0.962 ± 0.97"}, {"smiles": "CC1(CO)CC(O)CC2(C)C3=C(CCC12)C(=O)OC3", "note": "(configuration not stated)", "cell shape (Z-score)": -1.57}, {"smiles": "O=C1C[C@@H](c2ccc(O)c(O)c2)Oc2cc(O[C@@H]3O[C@H](CO)[C@@H](O)[C@H](O)[C@H]3O)cc(O)c21", "cell shape (Z-score)": "0.661 ± 1.8"}, {"smiles": "CCn1cc(C(=O)O)c(=O)c2cc(F)c(N3CCN(C)CC3)cc21", "cell shape (Z-score)": -1.21}, {"smiles": "N=C(N)Nc1ccc(Cl)cc1", "cell shape (Z-score)": 0.554}, {"smiles": "C=C1CCC2C(CC2(C)C)C(=O)CCC1O", "note": "(configuration not stated)", "cell shape (Z-score)": -1.93}, {"smiles": "C[C@@H]1O[C@@H](Oc2ccc(-c3coc4cc(O[C@@H]5O[C@@H](C)[C@H](O)[C@@H](O)[C@H]5O)cc(O)c4c3=O)cc2)[C@H](O)[C@H](O)[C@H]1O", "cell shape (Z-score)": -0.632}, {"smiles": "COc1cc2c(c(OC)c1OC)-c1cc3c(cc1C[C@H]1C(=O)OC[C@@H]1C2)OCO3", "cell shape (Z-score)": 0.816}, {"smiles": "CCN(CC)CCOc1ccc2c(c1)C(=O)c1cc(OCCN(CC)CC)ccc1-2", "cell shape (Z-score)": 11.9}, {"smiles": "CC1(C)CC[C@]2(C(=O)O[C@@H]3O[C@H](CO[C@@H]4O[C@H](CO)[C@@H](O)[C@H](O)[C@H]4O)[C@@H](O)[C@H](O[C@@H]4O[C@H](CO)[C@@H](O)[C@H](O)[C@H]4O)[C@H]3O)CC[C@]3(C)C(=CCC4[C@@]5(C)CC[C@H](O)[C@@](C)(C(=O)O)C5CC[C@]43C)C2C1", "note": "(some centres not stated)", "cell shape (Z-score)": 1.07}, {"smiles": "COC(=O)[C@@H]1[C@H]2C[C@H]3c4[nH]c5ccccc5c4CCN3C[C@@H]2CC[C@@H]1O", "cell shape (Z-score)": -0.402}, {"smiles": "CO[C@@]12[C@@H]3NC3CN1C1=C(C(=O)C(N)=C(C)C1=O)[C@@H]2COC(N)=O", "note": "(some centres not stated)", "cell shape (Z-score)": -5.51}, {"smiles": "CCc1cc(C(C)=O)c(O)cc1OCCCCCC(C)(C)c1nnn[nH]1", "cell shape (Z-score)": 1.49}, {"smiles": "O=C(CCCN1CCC(O)(c2ccc(Cl)cc2)CC1)c1ccc(F)cc1", "cell shape (Z-score)": -2.24}, {"smiles": "C=C1C(=O)O[C@@H]2C[C@H](C)C3C[C@H](O)[C@H](O)[C@@]3(C)C[C@H]12", "note": "(some centres not stated)", "cell shape (Z-score)": "-2.78 ± 0.67"}, {"smiles": "C#CC1(OCC(O)CN2CCN(c3cccc(C(F)(F)F)c3)CC2)CCCCC1", "note": "(configuration not stated)", "cell shape (Z-score)": -7.88}, {"smiles": "CC1(C)CC[C@]2(C(=O)O)CC[C@]3(C)C(=CCC4[C@@]5(C)CC[C@H](O[C@@H]6OC[C@H](O)[C@H](O)[C@H]6O)[C@@](C)(CO)C5CC[C@]43C)C2C1", "note": "(some centres not stated)", "cell shape (Z-score)": -2.37}, {"smiles": "CN(C)CCCSC(=N)N", "cell shape (Z-score)": 0.27}, {"smiles": "CC1OC(O[C@H]2[C@@H](O)C[C@@]3(C)C([C@H](O)C[C@]4(C)C3CC=C3[C@@H]5CC(C)(C)CC[C@]5(C(=O)OC5OC(C)C(OC6OCC(OC7OCC(O)C(OC8OCC(O)C(O)C8O)C7O)C(O)C6O)C(O)C5O)CC[C@]34C)[C@]2(C)CO)C(O)C(OC2OC(CO)C(O)C(O)C2O)C1O", "note": "(some centres not stated)", "cell shape (Z-score)": 0.543}, {"smiles": "C[C@@H]1O[C@@H](O[C@H]2[C@H](OC(=O)[C@]34CCC(C)(C)C[C@H]3C3=CCC5[C@@]6(C)C[C@H](O)[C@H](O[C@@H]7O[C@H](CO)[C@@H](O)[C@H](O)[C@H]7O)[C@@](C)(CO)C6[C@H](O)C[C@@]5(C)[C@]3(C)CC4)OC[C@H](O)[C@@H]2O)[C@H](O)[C@H](O)[C@H]1O[C@@H]1OC[C@@H](O)[C@H](O[C@@H]2OC[C@](O)(CO)[C@H]2O)[C@H]1O", "note": "(some centres not stated)", "cell shape (Z-score)": -6.49}, {"smiles": "COc1cc(C[C@@H]2COC(c3ccc(O[C@@H]4O[C@H](CO)[C@@H](O)[C@H](O)[C@H]4O)c(OC)c3)[C@@H]2CO)ccc1O[C@@H]1O[C@H](CO)[C@@H](O)[C@H](O)[C@H]1O", "note": "(some centres not stated)", "cell shape (Z-score)": 2.98}, {"smiles": "CC1OC(OC2C(O)C(CO)OC(O[C@H]3CC[C@@]4(C)C(CC[C@]5(C)C4CC=C4C6CC(C)(C)CC[C@]6(C(=O)OC6OCC(OC7OCC(O)C(O)C7O)C(O)C6O)CC[C@]45C)C3(C)C)C2O)C(O)C(OC2OCC(O)(CO)C2O)C1O", "note": "(some centres not stated)", "cell shape (Z-score)": -0.504}, {"smiles": "Cc1cc(O)cc2oc3cc(O)cc(O)c3c(=O)c12", "cell shape (Z-score)": -1.58}, {"smiles": "OCc1ccc(-c2ccc(-c3ccc(CO)s3)o2)s1", "cell shape (Z-score)": "-3.3 and -5.19"}, {"smiles": "O=C(Nc1ccc(C(=O)O)c(O)c1)c1ccccc1", "cell shape (Z-score)": 1.5}, {"smiles": "COc1cc2c(c(O)c1OC)C(=O)CC(c1ccc(O)cc1)O2", "note": "(configuration not stated)", "cell shape (Z-score)": 0.892}, {"smiles": "COc1cc2c(c(OC)c1OC)C[C@H]1COC(=O)[C@@H]1Cc1c-2cc(OC)c(OC)c1OC", "cell shape (Z-score)": -9.6}, {"smiles": "COCc1c(C(C)C)nc(C(C)C)c(/C=C/[C@@H](O)C[C@@H](O)CC(=O)O)c1-c1ccc(F)cc1", "cell shape (Z-score)": "10.1 ± 0.39"}, {"smiles": "CC(=O)O[C@H]1[C@H](Oc2ccccc2COC(=O)C2(O)C=CCCC2=O)O[C@H](CO)[C@@H](O)[C@@H]1O", "note": "(some centres not stated)", "cell shape (Z-score)": 1.32}, {"smiles": "C[C@@H]1O[C@@H](O[C@@H]2[C@@H](O)[C@H](O[C@@H]3[C@@H](O)[C@@H](O)[C@H](O[C@H]4[C@H](OC(=O)[C@]56CCC(C)(C)C[C@H]5C5=CCC7[C@@]8(C)C[C@H](O)[C@H](O[C@@H]9O[C@H](C(=O)O)[C@@H](O)[C@H](O)[C@H]9O)[C@@](C)(CO)C8[C@H](O)C[C@@]7(C)[C@]5(C)C[C@H]6O)O[C@@H](CO)[C@@H]4O)O[C@H]3C)OC[C@H]2O)[C@H](O)[C@H](O)[C@H]1O", "note": "(some centres not stated)", "cell shape (Z-score)": -6.05}]}]}
